# Laboratory results as given in PubChem BioAssay AID2685 (National Center for Advancing Translational Sciences (NCATS), 2010).
# The campaign covered roughly 320,000 compounds. About 2,100 (0.66%) were called active. Another 53% or so got no clear call; they are omitted. The call rests on the fitted dose curve; in most records, active means well fitted inhibition curve with a large enough effect in the signal ratio, with a control signal flat (not every such curve was filed as active); inconclusive means small, poorly fitted or top-dose-only effect, or effect the other way, or a change in a side signal; inactive means flat fitted curve, though single readings scatter; the % refers to the signal ratio. Many of the other results were omitted from the sample, so actives are more common in it than they were.
# Experiment: qHTS Assay for Lipid Storage Modulators in Drosophila S3 Cells;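 on cell number change: cells counted by Cell Tracker Red CMTPX staining in the red channel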; on lipid storage change, negative = inhibition: on the % scale 0 is the no-effect control and ±100 the full control effect
# Details: BODIPY lipid droplet fluorescence, 18-24 h, cells fed with added oleic acid; cell number change: measured here: cell count max response; series mostly up to 46.1 µM; lipid storage change, negative = inhibition: at the top concentration
# In short: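 Drosophila S3 cells loaded with oleic acid (400 uM, as added) and compounds at several concentrations; lipid droplets imaged by 488-nm laser-scanning cytometry, 500–530 nm intensity and object ratio to cell channel. Percent activity normalized to 20 uM Triacsin C.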
# Potency means the concentration at half of the fitted maximal effect.
Compound,"lipid storage change, negative = inhibition",cell number change [%],Potency,outcome
Cc1ccc(NC(=O)N2CCCC(C(=O)O)C2)cc1 (stereo not drawn),-5.95% (inactive),-2.63,,
O=C1COc2ccc(C(=O)CSc3ccccc3C(=O)O)cc2N1,13.1% (inactive),8.27,,
CC(=O)Nc1ccc(C(=O)N/N=C/c2cccnc2)cc1,12.5% (inactive),0.939,,
COc1ccc(S(=O)(=O)c2c(O)c3ccc(C(=O)Nc4ccc(F)cc4)cc3[nH]c2=O)cc1,,-7.08,,inactive
COc1ccc(/C=C2\SC(=S)N(CCCC(=O)N3CCN(C)CC3)C2=O)cc1,,-9.52,,inactive
O=C(CCc1nnc2n(Cc3ccc(F)cc3)c(=O)c3ccccc3n12)N1CCN(c2ccccn2)CC1,,-18.8,13 µM (active),
CN(C)c1ccc(/C=N/NC(=O)c2ccc(CN3C(=O)c4cccc5cccc3c45)cc2)cc1,13% (inactive),10.4,,
COc1ccc(-c2cc(C(=O)N3CCN(c4ncccn4)CC3)c3ccccc3n2)c(OC)c1,-1.54% (inactive),,,
COc1ccc(CNC(=O)CN(C)S(=O)(=O)c2ccc(Cl)cc2)cc1,-32.9% (inactive),-9.55,,
Cc1n[nH]c(C)c1S(=O)(=O)N1CCc2ccccc2C1,,24.8,,inactive
CCC(C)[C@H](NC(=O)NCCCN1CCOCC1)C(=O)OC (stereo partly drawn),-7.03% (inactive),4.55,,
Cc1ccc(Cn2nnnc2CN2CCC(O)(c3cccnc3)CC2)cc1,14.9% (inactive),1.82,,
Cc1ccc(NC(=O)Nc2nc3ccc(S(C)(=O)=O)cc3s2)cc1,,0.9,,inactive
c1ccc(-c2csc3ncnc(NCC4COc5ccccc5O4)c23)cc1 (stereo not drawn),,-33.8,1.84 µM (active),
CN(Cc1c(F)cccc1Cl)C(=O)c1cc2ccccc2o1,4.71% (inactive),,,
COc1ccccc1NS(=O)(=O)c1cccc(C(=O)N2CCN(C/C=C/c3ccccc3)CC2)c1,-18.7% (inactive),-3.91,,
Cc1cccc(NC(=O)c2c(C)cc(=O)oc2C)n1,,-10.1,8.2 µM (active),
Cc1ccc(C)c(SCC(=O)NCc2ccco2)c1,4.45% (inactive),-4.84,,
COc1ccc(N2CC(C)Cn3c2nc2c3c(=O)n(CCN3CCOCC3)c(=O)n2C)cc1 (stereo not drawn),,5.05,2.06 µM (active),
CCCC(C(=O)NCCC(C)C)N(Cc1ccccc1)C(=O)c1snc(C(N)=O)c1N (stereo not drawn),,-3.86,3.66 µM (active),
COc1ccccc1OCCNC(=O)c1cc(=O)[nH]c2ccccc12,8.99% (inactive),13.3,,
Cc1ccc(C(C)C)c(OCC(=O)NNC(=O)C(C(C)C)N2C(=O)c3ccccc3C2=O)c1 (stereo not drawn),,-20.9,16.4 µM (active),
O=C(CSc1nnc2c(n1)[nH]c1ccc(F)cc12)NC1CC1,,-6.52,20.6 µM (active),

Compound,"lipid storage change, negative = inhibition",cell number change [%],Potency,outcome
CCCOC(=O)c1ccc(OCC(O)CN2CCN(C(=O)c3ccccc3)CC2)cc1 (stereo not drawn),13.2% (inactive),0.922,,
CCc1nc2ccccc2n1CCC(=O)O,-5.95% (inactive),-14.7,,
Nc1nnc(SCC(=O)Nc2ccc(Cl)c(C(=O)O)c2)s1,-24.1% (inactive),-0.289,,
CCn1c(COc2ccccc2C(N)=O)nc2ccccc21,,-13.5,,inactive
CCCCCCCNC(=O)C1(CC2CC(c3cccc(Br)c3)=NO2)CCN(C(=O)c2cc(OCC)c(OCC)c(OCC)c2)CC1 (stereo not drawn),-9.14% (inactive),-10.9,,
CCn1c(=O)c2cc(C(=O)N(C)CC(OC)OC)sc2c2ccccc21,,7.22,,inactive
O=C(CSc1ncnc2scc(-c3ccc(F)cc3)c12)c1ccc2c(c1)OCCO2,8.68% (inactive),7.81,,
COc1cc(S(=O)(=O)NCc2ccncc2)c(OC)cc1Br,,3.68,23.1 µM (active),
O=C(N/N=C/c1ccc([N+](=O)[O-])cc1)c1ccc2nc[nH]c2c1,6.51% (inactive),-15.6,,
O=C(CSc1ccc(C(F)(F)F)cc1[N+](=O)[O-])N1CCOCC1,-21.4% (inactive),-7.3,,
O=C(Nc1nc2ccc([N+](=O)[O-])cc2s1)C1CCCO1 (stereo not drawn),3.18% (inactive),-16.8,,
CCCCn1nnc(NC(=O)c2sc3cc(Cl)ccc3c2Cl)n1,14.6% (inactive),-11.4,,
Cc1c(C(=O)O)sc2nc(/C=C/c3cccc(O)c3)[nH]c(=O)c12,0.183% (inactive),5.19,,
Cc1c(C)c2c(OCC(=O)NCc3ccco3)cc3c(c2oc1=O)CCC(C)(C)O3,22.1% (inactive),6.15,,
c1ccc2cc(OCc3nc4ccccc4[nH]3)ccc2c1,-7.47% (inactive),-24.1,,
CCOC(=O)Cc1csc(SCC(=O)Nc2ccc(C)cc2F)n1,31.2% (inactive),-11,,
COCCn1c(=O)[nH]c2cc(C(=O)NC(C)C)ccc2c1=O,9.58% (inactive),2.66,,
CSc1ccc(S(=O)(=O)N2CCC(C(=O)NCc3ccncc3)CC2)cc1,-5.08% (inactive),19.2,,
O=c1[nH]c(C2CCCN(S(=O)(=O)c3ccccc3)C2)nc2c1nnn2Cc1cccc(Cl)c1 (stereo not drawn),,7.14,2.59 µM (active),
Clc1nnc(N2CCCCC2)c2ccccc12,-14% (inactive),,,
CN(C(=O)c1ccc(=O)[nH]c1)C1(C(=O)NC2CCCCC2)CCCCC1,-8.5% (inactive),-13.5,,
O=c1cc(N2CCc3ccccc3C2)[nH]c(=O)n1-c1ccc(Br)cc1,,,,inactive
O=C(O)c1cccc(NC(=O)C2CC(=O)N(Cc3ccccc3)C2)c1 (stereo not drawn),,-0.647,4.61 µM (active),

Compound,"lipid storage change, negative = inhibition",cell number change [%],Potency,outcome
O=C(COc1cccc(C(F)(F)F)c1)Nc1cccnc1,-7.09% (inactive),28.7,,
CCCN1C(=O)S/C(=C\c2ccc(N3CCOCC3)cc2C)C1=O,-5.29% (inactive),-13.4,,
Cn1cc(C(=O)N/N=C/c2c(O)ccc3ccccc23)ccc1=O,,-26.3,,inactive
CC(C)n1c(SCC(=O)N2CCCCC2)nc2c1c(=O)n(C)c(=O)n2C,,-23,0.116 µM (active),
COc1cc(CN2CCc3ccc(NC(=O)CCc4ccccc4OC)cc3C2)ccc1O,-2.88% (inactive),-9.87,,
CC1CCCCN1S(=O)(=O)c1ccc2c(c1)CCN2C(=O)C1CC1 (stereo not drawn),,-5.7,10.3 µM (active),
C/C(CC(=O)NC12CC3CC(CC(C3)C1)C2)=N\NC(=O)c1cnccn1,-2.28% (inactive),1.39,,
Cc1cc(C(=O)Nc2cccc(NC(=O)c3ccco3)c2)ccc1[N+](=O)[O-],,-29.7,1.84 µM (active),
Cc1ccc(/C=C2/SC(=S)N(C3CCCCC3)C2=O)o1,,14.1,,inactive
COC(=O)CCN(C(=O)c1ccc(C)c([N+](=O)[O-])c1)c1ccccn1,18% (inactive),16.9,,
Cc1noc(C)c1CSc1nnc(-c2ccccc2)o1,13.2% (inactive),4.76,,
Cc1ccc(-n2ncc(C(=O)NC3CC3)c2C2CCN(C(=O)OC(C)(C)C)CC2)cc1,-3.19% (inactive),-12.2,,
CC(=O)Nc1ccc(NC(=O)CSc2nnc(C3CC3)n2C)cc1,,-6.84,,inactive
O=C(COc1ccc([N+](=O)[O-])cc1)Nc1ccc(NC(=O)c2ccccc2)cc1,8.49% (inactive),-8.36,,
CN(C)c1cc(Nc2ccc(O)cc2)c([N+](=O)[O-])c2nonc12,-2.02% (inactive),4.46,,
O=C(C#Cc1ccccc1)Nc1ccc(F)cc1,,-2.07,,inactive
Cc1ccccc1NC(=O)c1sc(Cl)nc1C,11.6% (inactive),,,
O=C(O)CCCC(=O)N1CCOCCOCCOCCOCC1,-7% (inactive),22.2,,
COc1ccc(CNc2oc(-c3cccc4ccccc34)nc2C#N)cc1,-4.38% (inactive),-5.87,,
COCCCNC(=O)c1ccccc1-c1cc(C)no1,,-2.62,,inactive
CCOC(=O)COc1ccccc1C1Nc2ccccc2C(=O)N1c1cccc(Cl)c1 (stereo not drawn),-10% (inactive),2.87,,
CCCCCCCC(=O)N/N=C/c1ccc([N+](=O)[O-])o1,-11.4% (inactive),-5.79,,
Cn1c(=O)c2sccc2n2c(CCCC(=O)NCc3ccc4c(c3)OCO4)nnc12,3.09% (inactive),-24.9,,

Compound,"lipid storage change, negative = inhibition",cell number change [%],Potency,outcome
Clc1ccc(OCc2nc(-c3ccncc3)no2)c(Cl)c1,,,,inactive
CC(NC(=O)NC(N)=O)(C(F)(F)F)C(F)(F)F,-6.44% (inactive),2.2,,
CCOc1c2c(nc3ccc(Cl)cc13)CCC2,6.62% (inactive),8.32,,
CC(C)(C)OC(=O)NCCCC[C@H](NC(=O)c1[nH]cnc1C(=O)Nc1ccc(CNC(=O)OC(C)(C)C)cc1)C(=O)OC(C)(C)C,-17.4% (inactive),,,
COCCNCc1ccccc1,,-17.8,18.4 µM (active),
CCO[C@@H]1OC(C(=O)N2CCN(Cc3ccccc3)CC2)=C[C@H](C2CC2)[C@H]1CCCO,-11.3% (inactive),7.31,,
COc1ccc(OC)c(NC=C2C(=O)OC3(CCCCC3)OC2=O)c1,-31.6% (inactive),-8.05,,
O=C(O)C1CCCN1C(=O)OCc1ccccc1 (stereo not drawn),,12.4,,inactive
Nc1ccc(C(=O)OCCCc2nc3cc4ccccc4cc3[nH]2)cc1,,-15.5,25.9 µM (active),
COc1ccc2c(c1)C(=O)N1[C@H]3c4cc(C)ccc4OC[C@@H]3[C@H](c3ccccc3)[C@]1(C)C(=O)N2,10.4% (inactive),11.4,,
Cc1cccn2c(CN3CCCC(c4ccccc4)C3)c(C(=O)N3CCOCC3)nc12 (stereo not drawn),-8.42% (inactive),-15.3,,
CCCCC(C)n1[nH]c(=O)cc1N (stereo not drawn),,-24.5,25.9 µM (active),
CCCCC(=O)Nc1ccc(NC(=O)c2cnccn2)cn1,-6.31% (inactive),3.06,,
Cc1ccc(S(=O)(=O)N2CCC(C(=O)NNS(=O)(=O)c3ccc(Cl)cc3)CC2)cc1,-27.5% (inactive),4.8,,
COc1cccc(NC(=O)CN(C)C(=O)C(C)Sc2ccccc2)c1 (stereo not drawn),4.76% [at 0.0737 µM] (inactive),,,
CCCN(CC(=O)Nc1ccccc1C)C(=O)c1ccc(COc2ccccc2)cc1,,,,inactive
Cc1cccc(N2CCN(S(=O)(=O)c3ccc4c(c3)CCCN4C(=O)C3CCC3)CC2C)c1 (stereo not drawn),6.82% (inactive),-10.2,,
O=C1C=CC(=O)N1Cc1ccccc1,,-23.7,4.11 µM (active),
COc1ccc(NC(=O)CN(C)C(=O)/C=C/c2ccc(OCc3ccccc3)cc2)cc1,,-11.8,0.731 µM (active),
CCN(c1ccccc1)S(=O)(=O)c1ccc(OC)c(NC(=O)CN2C(=O)NC(C)(C)C2=O)c1,9.62% (inactive),-3.73,,
CCCCSc1nc(O)c(C2OC(=O)c3c2ccc(OC)c3OC)c(=O)n1-c1ccccc1 (stereo not drawn),4.27% (inactive),0.549,,
Cc1cc(-n2c(C)cc(C(=O)COc3ccc4ccc(=O)oc4c3)c2C)no1,-4.04% (inactive),-3.86,,
